These results are taken from PubChem BioAssay (NCI).

The panel holds about 83,000 compounds, 20% with a hit somewhere; the sample as a whole holds those more often.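 Testing used 96-well plates and a 48-hour single-concentration exposure. Example: -40 means 40% of the starting cells died.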 A number with no mark means an inactive call. Calls of active or inactive are those of the source. Rule for the calls: active = growth percent below 10; inactive = the rest.

Among the test systems are NCI-H23 lung; NCI-H226 lung; NCI-H322M lung; HOP-62 NSCLC; NCI-H460 lung; HOP-92 NSCLC; NCI-H522 lung; A549/ATCC NSCLC; 786-0 renal; COLO 205 colon; DU-145 prostate; K-562 leukemia; MALME-3M melanoma; MDA-MB-231 breast; RXF 393 renal; SF-268 CNS; SF-295 CNS; SF-539 CNS; UACC-257 melanoma; M14 melanoma.
Test in all cases: NCI-60 one-dose screen, 48 h (100 = growth as untreated, 0 = no growth, -100 = all killed)
What all share (conditions): 10 µM unless noted

Regarding `CC1(C)CC[C@]2(c3nnc(-c4ccncc4)o3)CC[C@]3(C)C(=CC[C@@H]4[C@@]5(C)CCC(=O)C(C)(C)[C@@H]5CC[C@]43C)[C@@H]2C1`, the growth in the assay on NCI-H23 lung was 85.6%; in the assay with NCI-H226 lung, 64.9%; with NCI-H322M lung, 91.3%; in the assay on HOP-62 NSCLC it was 87.6%; with NCI-H460 lung, 77.9%; in the assay with HOP-92 NSCLC, 92.2%. The growth in the assay on NCI-H522 lung is 71.2%; in the assay on A549/ATCC NSCLC, 73.7%; with 786-0 renal it was 85%; in the assay on COLO 205 colon it was 85%; in the assay on DU-145 prostate it was 91.2%; with K-562 leukemia, 62.1%. Further, the growth in the assay with MALME-3M melanoma is 86.1%; with MDA-MB-231 breast it was 87%; with RXF 393 renal it was 101%; in the assay on SF-268 CNS, 81.5%; in the assay with SF-295 CNS, 79.7%; with SF-539 CNS, 90.7%. The values for the growth in the assay on UACC-257 melanoma and in the assay with M14 melanoma were 78.4% and 84.3%, respectively.

For the molecule `COc1ccc(-c2cc(C(=O)N3N=C(c4ccc(N)cc4)CC3c3ccc(OC)cc3)c3cc(OC)ccc3n2)cc1` (stereo not given), the growth with NCI-H23 lung was 48.6%; with NCI-H226 lung, 94.9%; with NCI-H322M lung, 93.3%; in the assay on HOP-62 NSCLC it was 60.1%; in the assay with NCI-H460 lung, 85.4%; with HOP-92 NSCLC, 56%. Further, the growth is 29.5% in the assay with NCI-H522 lung; 76.6% in the assay on A549/ATCC NSCLC; 18.9% in the assay on 786-0 renal; 96.3% with COLO 205 colon; 80.2% in the assay on DU-145 prostate; 11.8% with K-562 leukemia. The growth is 71.3% with MALME-3M melanoma; 73.6% in the assay with MDA-MB-231 breast; 68.2% in the assay on RXF 393 renal; 54.9% in the assay on SF-268 CNS; 64.1% in the assay with SF-295 CNS; 34% with SF-539 CNS. For the same molecule, the growth is 60.8% in the assay on UACC-257 melanoma and 38.4% with M14 melanoma.

On to `CC(C)(C)c1nc2c(s1)c1nc(N)ncc1c1ccc(NS(=O)(=O)c3c(F)cccc3F)c(F)c12`, for which the growth was 78.5% in the assay on NCI-H23 lung; 65.4% in the assay with NCI-H226 lung; 60.4% with NCI-H322M lung; 84.1% in the assay on HOP-62 NSCLC; 52.5% in the assay on NCI-H460 lung; 44.1% in the assay on HOP-92 NSCLC. Besides, the growth in the assay on NCI-H522 lung is 50.3%; in the assay on A549/ATCC NSCLC it was 55.8%; in the assay on 786-0 renal it was 66.1%; in the assay with COLO 205 colon it was 4.03% (active); with DU-145 prostate, 49.9%; in the assay with K-562 leukemia, 66.3%. In addition, the growth in the assay with MALME-3M melanoma was -31.6% (active); in the assay on MDA-MB-231 breast, 29.2%; in the assay with RXF 393 renal it was 13.6%; with SF-268 CNS, 79.1%; in the assay on SF-295 CNS, 60.7%; in the assay on SF-539 CNS, 79.7%. Besides, the results for the growth in the assay with UACC-257 melanoma and with M14 melanoma were -13.1% (active) and 7.08% (active), respectively.

`CCOC(=O)c1c(C)nc2c(c1N)/C(=C/c1ccc[nH]1)C(=O)N2Cc1ccc(C(F)(F)F)cc1`: the growth in the assay on NCI-H23 lung is 51.8%; in the assay on NCI-H226 lung it was 38.1%; with NCI-H322M lung it was 74.4%; in the assay with HOP-62 NSCLC, 23.6%; in the assay on NCI-H460 lung, 16.8%; with HOP-92 NSCLC, 41.1%. For the same molecule, the growth was 43.3% in the assay on NCI-H522 lung; 48.9% with A549/ATCC NSCLC; 22.9% in the assay on 786-0 renal; 75.6% in the assay with COLO 205 colon; 79.1% in the assay with DU-145 prostate; 63.4% in the assay on K-562 leukemia. In addition, the growth with MALME-3M melanoma is 62.1%; in the assay on MDA-MB-231 breast, 18.3%; in the assay with RXF 393 renal it was 48.6%; in the assay on SF-268 CNS, 55.5%; with SF-295 CNS, 29.4%; in the assay with SF-539 CNS it was 40.4%. Besides, the growth in the assay with UACC-257 melanoma was 77.6%; with M14 melanoma it was 69.8%.

For `Cc1ccccc1NC(=O)c1sc2nc(C)c(C(C)O)cc2c1N` (stereo not given), the growth with NCI-H23 lung is 79%; in the assay on NCI-H226 lung it was 88.6%; in the assay with NCI-H322M lung, 86%; in the assay with HOP-62 NSCLC, 45.1%; in the assay with NCI-H460 lung, 35.4%; in the assay on HOP-92 NSCLC it was 47.3%. The growth in the assay on NCI-H522 lung is 32.8%; in the assay with A549/ATCC NSCLC it was 36.2%; with 786-0 renal, 57%; in the assay with COLO 205 colon it was 40.5%; with DU-145 prostate it was 81.8%; in the assay with K-562 leukemia, 14.4%. In addition, the growth in the assay on MALME-3M melanoma was 60.2%; in the assay on MDA-MB-231 breast, 59.4%; with RXF 393 renal, 44.9%; with SF-268 CNS, 67.5%; in the assay with SF-295 CNS, 39.5%; in the assay on SF-539 CNS, 31.7%. For the same molecule, the growth in the assay with UACC-257 melanoma was 52.5%; in the assay on M14 melanoma, 24.7%.

Turning to `O=C1c2ccccc2C(=O)c2c1oc1c2c(=O)[nH]c2ccccc21`, the growth in the assay with NCI-H23 lung was 66%; in the assay with NCI-H226 lung, 78.5%; in the assay with NCI-H322M lung it was 89.3%; with HOP-62 NSCLC it was 119%; in the assay on NCI-H460 lung, 68.3%; in the assay on HOP-92 NSCLC, 71.4%. The growth in the assay with NCI-H522 lung was 54.8%; in the assay with A549/ATCC NSCLC, 97.2%; in the assay with 786-0 renal, 102%; in the assay on COLO 205 colon, 109%; with DU-145 prostate, 82%; with K-562 leukemia, 55.2%. Further, the growth in the assay with MALME-3M melanoma is 124%; in the assay on MDA-MB-231 breast, 10.3%; with RXF 393 renal, 97.2%; with SF-268 CNS it was 91%; in the assay on SF-295 CNS, 92.7%; in the assay on SF-539 CNS it was 90.3%. For the same molecule, the growth with UACC-257 melanoma was 112%; in the assay on M14 melanoma, 73.4%.

In the case of `O=C(O)c1cc(N=Nc2ccc(-c3ccc(N=Nc4c(S(=O)(=O)O)cc5ccc(Nc6ccccc6)cc5c4O)cc3)cc2)ccc1O`, the growth in the assay on NCI-H23 lung is 92.6%; with NCI-H226 lung it was 116%; in the assay with NCI-H322M lung, 94.5%; with HOP-62 NSCLC, 94.6%; with NCI-H460 lung, 113%; in the assay with HOP-92 NSCLC, 114%. The growth in the assay on NCI-H522 lung is 89.7%; in the assay with A549/ATCC NSCLC, 104%; with 786-0 renal, 106%; with COLO 205 colon it was 114%; in the assay on DU-145 prostate, 109%; with K-562 leukemia, 91.3%. For the same molecule, the growth in the assay with MALME-3M melanoma was 86%; in the assay on MDA-MB-231 breast, 98%; in the assay with RXF 393 renal, 112%; in the assay with SF-268 CNS it was 93.1%; with SF-295 CNS it was 99.7%; in the assay on SF-539 CNS, 108%. In addition, the results for the growth with UACC-257 melanoma and with M14 melanoma were 107% and 106%, respectively.

As for `O=C(/C(=C/c1ccc([N+](=O)[O-])cc1)SCc1ccccc1)c1ccc(Cl)cc1`, the growth in the assay with NCI-H23 lung is 70.9%; with NCI-H226 lung it was 68.4%; in the assay with NCI-H322M lung it was 105%; with HOP-62 NSCLC it was 80.3%; with NCI-H460 lung it was 87.4%; with HOP-92 NSCLC, 71.1%. The growth is 41.4% in the assay with NCI-H522 lung; 82.7% in the assay on A549/ATCC NSCLC; 86.9% in the assay with 786-0 renal; 70.3% in the assay with COLO 205 colon; 79.3% in the assay with DU-145 prostate; 5.41% (active) in the assay on K-562 leukemia. Further, the growth is 85.3% in the assay with MALME-3M melanoma; 54.8% in the assay with MDA-MB-231 breast; 67.3% in the assay with RXF 393 renal; 86.5% in the assay with SF-268 CNS; 90.3% with SF-295 CNS; 94.3% in the assay with SF-539 CNS. Also, the growth is 90.2% in the assay with UACC-257 melanoma and 67.3% in the assay with M14 melanoma.
